# Active and inactive are the calls of the source. How the source made its calls: active means hit-call score of the fitted dose curve at least 0.9, where 1 is the maximum; inactive means score below 0.9.
# Assay: ATG_M_61_CIS: Attagene CIS-FACTORIAL HepG2 Assay for M61 Transcription Factor (Internal Marker) (AID 2282937)
# Conditions: HepG2 Attagene CIS-FACTORIAL M61 internal marker reporter; actives raise or lower the signal
# Summary of the method: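 Endogenous transcription factor activity in HepG2 is read through transiently transfected cis-element reporter units. After 24 h dosing, RNA undergoes reverse transcription, PCR and primer extension with 6-FAM before capillary electrophoresis; DMSO-referenced bidirectional fit.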
row,Structure (SMILES),outcome
1,O=C1C(Cl)=C(Cl)C(=O)C(Cl)=C1Cl,inactive
2,N#CCCCCC#N,inactive
3,CC1CCC(=O)O1 (stereo not given),inactive
4,COc1cc(OC)c(OC)cc1C=O,inactive
5,CC(C)c1ccc(O)cc1,inactive
6,C[N+](C)(C)CC(=O)[O-],inactive
7,CC(C)(c1cc(Cl)c(O)c(Cl)c1)c1cc(Cl)c(O)c(Cl)c1,inactive
8,O=C(NCNC(=O)NC1C(=O)NC(=O)N1CO)NC1C(=O)NC(=O)N1CO (stereo not given),inactive
9,[N-]=[N+]=CC(=O)OC[C@H](N)C(=O)O,inactive
10,COCC(=O)N(c1c(C)cccc1C)N1CCOC1=O,inactive
11,CC(C)CCCCCCCOP(=O)(Oc1ccccc1)Oc1ccccc1,inactive
12,CCC1CCC(=O)O1 (stereo not given),inactive
13,C=COCCCl,inactive
14,C=CCN(CC=C)C(=O)C(Cl)Cl,inactive
15,CC[N+](=O)[O-],inactive
16,CC(Cc1ccc(C(C)(C)C)cc1)CN1C[C@@H](C)O[C@@H](C)C1 (stereo not given in full),inactive
17,[Cl-].[Cl-].[Cl-].[Yb+3],inactive
18,CCOC(=O)N(C)N=O,inactive
19,O=CNC(N1CCN(C(NC=O)C(Cl)(Cl)Cl)CC1)C(Cl)(Cl)Cl (stereo not given),inactive
20,CCC[N+](=O)[O-],inactive

row,Structure (SMILES),outcome
1,CC(C)(O)C#N,inactive
2,CC(C)C#N,inactive
3,S=c1[nH]c2ccccc2[nH]1,inactive
4,CCCCCc1cc(O)cc(O)c1,inactive
5,c1ccc(Nc2ccc3ccccc3c2)cc1,inactive
6,CSc1nc(N=[N+]=[N-])nc(NC(C)C)n1,inactive
7,CC=Cc1ccc2c(c1)OCO2,inactive
8,Cc1ccc(OP(=O)(Oc2ccc(C)cc2)Oc2ccc(C)cc2)cc1 (tested in a mixture with another compound),inactive
9,ClC1=C(Cl)[C@]2(Cl)[C@@H]3[C@@H](Cl)[C@H](Cl)C[C@@H]3[C@@]1(Cl)C2(Cl)Cl,inactive
10,O=S(=O)(c1ccccc1)c1ccccc1,inactive
11,CCC(C)c1cc(C(C)(C)C)cc(-n2nc3ccccc3n2)c1O (stereo not given),inactive
12,CC1(C)C(=O)NC(=O)NC1=O,inactive
13,CC(=O)/C=C/c1ccccc1,inactive
14,c1ccc(P(c2ccccc2)c2ccccc2)cc1,inactive
15,CCOC(=O)COc1ccc(Cl)cc1Cl,inactive
16,CCN(CC)C(=S)S,inactive
17,N#Cc1cccc(C#N)c1,inactive
18,O=C1Nc2ccc(Cl)cc2C(c2ccccc2)=NC1O (stereo not given),inactive
19,N#CC(c1ccccc1)c1ccccc1,inactive
20,C[N+](C)=CCl,inactive

# Source: PubChem BioAssay (EPA / NIEHS)
